Source: the supplement of paper PMC13380429

Experiments:
[1] = test system: Vero E6 infected with SARS-CoV-2; assay: morphology score (similarity to uninfected cells); higher = more like uninfected cells; details: 24 h
[2] = test system: Vero E6 infected with SARS-CoV-2; assay: SARS-CoV-2 infection rate relative to infected DMSO; higher = more infection, active = 60 or less; details: 24 h

Row | Compound | morphology score [1] | SARS-CoV-2 infection rate [2]
1 | O=C(Nc1ccccc1)[C@]12C[C@H]1/C(=N\O)c1ccccc1O2 (10 µM) | 0.246 | 79% (inactive)
2 | C=C[C@](C)(O)CC[C@@H]1[C@@]2(C)CCCC(C)(C)[C@@H]2CC[C@@]1(C)O [sclareol] (10 µM) | 0.142 | 95.5% (inactive)
3 | CCc1cccc2c3c([nH]c12)C(CC)(CC(=O)O)OCC3 (stereo unspecified) [etodolac] (10 µM) | -0.0116 | 115% (inactive)
4 | O=C(O)CC(S)C(=O)O (stereo unspecified) [mercaptosuccinic-acid] (10 µM) | -0.089 | 108% (inactive)
5 | O=C(O)C1=CCCNC1 [guvacine] (10 µM) | 0.2 | 93% (inactive)
6 | Clc1ccc(Nc2nnc(Cc3ccncc3)c3ccccc23)cc1 [vatalanib] (10 µM) | 0.199 | 96% (inactive)
7 | C=C1C(=O)O[C@@H]2/C=C(\C)CC/C=C(\C)CC[C@@H]12 [costunolide] (10 µM) | 0.222 | 78.5% (inactive)
8 | CC1(COc2ccc3c(c2)ncn3-c2ccc3cccc(N4CCC(N)CC4)c3n2)COC1 [crenolanib] (0.833333 µM) | -0.0592 | 99.5% (inactive)
9 | Nc1ccn([C@H]2C[C@H](O)[C@@H](CO)O2)c(=O)n1 [torcitabine] (10 µM) | -0.00729 | 108% (inactive)
10 | COc1ccc(-c2cc(C(F)F)nn2-c2ccc(S(N)(=O)=O)cc2)cc1F [deracoxib] (10 µM) | 0.112 | 112% (inactive)
11 | Cc1ncc(Cl)cc1NCc1ccc(C(=O)N[C@@H](CC2CCCC2)C(=O)NC2CC2)s1 (10 µM) | 0.0746 | 106% (inactive)
12 | O=C1c2ccc(Nc3ccc(F)cc3F)cc2CCc2ccc(OC[C@H](O)CO)cc21 [skepinone-L] (10 µM) | -0.053 | 113% (inactive)
13 | COc1cccc(CCc2ccccc2OCC[C@@H]2C[C@@H](O)CN2C)c1 (10 µM) | 0.533 | 54.5% (active)
14 | O=S1(=O)CCN(CN2CCS(=O)(=O)NC2)CN1 [taurolidine] (10 µM) | -0.0437 | 109% (inactive)
15 | NC(=O)c1cccnc1 [nicotinamide] (10 µM) | 0.026 | 108% (inactive)
16 | O=C(CCc1ccc(O)cc1)c1c(O)cc(O)cc1O [phloretin] (10 µM) | 0.241 | 104% (inactive)
17 | CCCCCCCCCCCCCCCC[n+]1ccccc1 [cetylpyridinium] (0.833333 µM) | 0.0939 | 86% (inactive)
18 | CC(C)Nc1cc(-c2c[nH]c(C(=O)N[C@H](CO)c3cccc(Cl)c3)c2)c(Cl)cn1 (0.833333 µM) | -0.017 | 109% (inactive)
19 | Cc1cccc(Oc2nc3c(C)cccn3c(=O)c2/C=C(\C#N)c2nc3ccccc3s2)c1 (10 µM) | 0.0471 | 106% (inactive)
20 | NCCCCCC(O)(P(=O)(O)O)P(=O)(O)O [neridronic-acid] (10 µM) | 0.208 | 91% (inactive)
21 | CN1CCN(c2cccc3[nH]c(=O)oc23)CC1 [pardoprunox] (10 µM) | -0.1 | 103% (inactive)

Row | Compound | morphology score [1] | SARS-CoV-2 infection rate [2]
22 | C[C@H]1c2cccc(O)c2C(=O)C2=C(O)[C@]3(O)C(=O)C(C(N)=O)=C(O)[C@@H](N(C)C)[C@@H]3[C@@H](O)[C@@H]21 [doxycycline] (10 µM) | 0.0783 | 97% (inactive)
23 | CC(C)[C@H](N)C(=O)OCC(CO)OCn1cnc2c(=O)nc(N)[nH]c21 (mixture of isomers) [valganciclovir] (10 µM) | 0.118 | 102% (inactive)
24 | CC(C)(C(=O)NCC(F)(F)C(F)(F)F)C(=O)N[C@@H]1C(=O)Nc2ccccc2-c2ccccc21 (10 µM) | 0.217 | 86% (inactive)
25 | O=C1NCN(c2ccccc2)C12CCN(CCCC(c1ccc(F)cc1)c1ccc(F)cc1)CC2 [fluspirilene] (10 µM) | 0.056 | 113% (inactive)
26 | O=[N+]([O-])c1cn2c(n1)OC[C@@H](OCc1ccc(-c3ccc(OC(F)(F)F)cc3)nc1)C2 (10 µM) | -0.214 | 110% (inactive)
27 | CN1CCN(c2c(F)cc3c(=O)c(C(=O)O)cn4c3c2SCC4)CC1 [rufloxacin] (10 µM) | 0.0805 | 103% (inactive)
28 | C[n+]1ccccc1C=NO [pralidoxime] (10 µM) | -0.226 | 116% (inactive)
29 | O=S(=O)(c1cccc2c(O)nccc12)N1CCCNCC1 [hydroxyfasudil] (10 µM) | 0.355 | 108% (inactive)
30 | O=c1c(O)c(-c2ccc(O)c(O)c2)oc2cc(O)ccc12 [fisetin] (10 µM) | 0.115 | 111% (inactive)
31 | O=C1C2CC=CCC2C(=O)N1SC(Cl)(Cl)Cl (stereo unspecified) [captan] (10 µM) | 0.232 | 93% (inactive)
32 | CCCN1C[C@H](CSC)C[C@@H]2c3cccc4[nH]cc(c34)C[C@H]21 [pergolide] (10 µM) | 0.343 | 78% (inactive)
33 | O=C(Cc1cccc(OC(F)(F)F)c1)Nc1ccc(CCCCc2nnc(NC(=O)Cc3ccccn3)s2)nn1 (10 µM) | -0.0099 | 104% (inactive)
34 | CCC(CC)O[C@@H]1C=C(C(=O)O)C[C@H](N)[C@H]1NC(C)=O [oseltamivir-carboxylate] (10 µM) | -0.0548 | 102% (inactive)
35 | CN(C(=O)c1c(O)c2ccccc2n(C)c1=O)c1ccccc1 [roquinimex] (10 µM) | 0.211 | 94.5% (inactive)
36 | OCCCCO [1,4-butanediol] (10 µM) | 0.0223 | 105% (inactive)
37 | Nc1nc2ccc(OC(F)(F)F)cc2s1 [riluzole] (10 µM) | 0.188 | 105% (inactive)
38 | COc1ccc(C2CNC(=O)NC2)cc1O[C@H]1C[C@@H]2CC[C@H]1C2 [atizoram] (10 µM) | 0.369 | 93.5% (inactive)
39 | Cc1ccc(CC2(O)CCN(CCOc3ccc(O)cc3)CC2)cc1 (10 µM) | -0.0871 | 111% (inactive)
40 | CN(CCOc1ccc(CC2SC(=O)NC2=O)cc1)c1ccccn1 (stereo unspecified) [rosiglitazone] (10 µM) | 0.279 | 92.5% (inactive)
41 | CC(=O)Oc1cc(C(F)(F)F)ccc1C(=O)O [triflusal] (10 µM) | 0.126 | 102% (inactive)
42 | COC(=O)c1ccc(O)cc1 [methylparaben] (10 µM) | -0.112 | 114% (inactive)

Row | Compound | morphology score [1] | SARS-CoV-2 infection rate [2]
43 | c1cn2cc(-c3ccc4cn[nH]c4c3)nc(Nc3ccc(N4CCOCC4)cc3)c2n1 (10 µM) | 0.194 | 104% (inactive)
44 | CC(C)(C)C(=O)OCOC(=O)[C@@H]1N2C(=O)C[C@H]2S(=O)(=O)C1(C)C [sulbactam-pivoxil] (10 µM) | 0.184 | 89% (inactive)
45 | CN(C)C(=O)Oc1ccc[n+](C)c1 [mestinon] (10 µM) | 0.0902 | 121% (inactive)
46 | COc1ccc(OC)c(CN(C(C)=O)c2cc(F)ccc2Oc2ccccc2)c1 (10 µM) | 0.0987 | 95% (inactive)
47 | O=C(NO)c1ccc2[nH]c(=O)c(CCCc3ccccc3)nc2c1 (10 µM) | -0.0251 | 100% (inactive)
48 | Clc1cccc(SC2CCNCC2)n1 [anpirtoline] (10 µM) | 0.0464 | 106% (inactive)
49 | CC(C)OC(=O)N1CCC(Oc2ncnc3c2cnn3-c2ccc(S(C)(=O)=O)cc2F)CC1 (10 µM) | 0.0759 | 98% (inactive)
50 | CCN(c1cc(-c2ccc(CN3CCOCC3)cc2)cc(C(=O)NCc2c(C)cc(C)[nH]c2=O)c1C)C1CCOCC1 [tazemetostat] (10 µM) | 0.0658 | 104% (inactive)
51 | O=C(O)c1cn(C2CC2)c2cc(N3CCNCC3)c(F)cc2c1=O [ciprofloxacin] (10 µM) | 0.046 | 106% (inactive)
52 | COc1cccc(OC)c1C(=O)N[C@@H]1C(=O)N2[C@@H]1SC(C)(C)[C@@H]2C(=O)O [methicillin] (10 µM) | -0.0574 | 112% (inactive)
53 | Cn1cnc2c1c(=O)[nH]c(=O)n2C [theobromine] (10 µM) | 0.00515 | 108% (inactive)
54 | COc1cc([S+](C)[O-])ccc1-c1nc2cccnc2[nH]1 (stereo unspecified) [sulmazole] (10 µM) | 0.165 | 98.5% (inactive)
55 | O=C(O)c1ccc(O)c2ncccc12 (10 µM) | 0.022 | 102% (inactive)
56 | CC1=C(/C=C/C(=C/C=C/C(C)=C/C(=O)O)c2ccc(C)cc2)C(C)(C)CCC1 (10 µM) | 0.171 | 106% (inactive)
57 | Cc1c(NC(=O)c2cccnc2)c(=O)n(-c2ccccc2)n1C [nifenazone] (10 µM) | 0.0329 | 102% (inactive)
58 | CC(C)(C)NCC(O)CSc1nc(-c2ccc(C(N)=O)s2)cs1 (stereo unspecified) [arotinolol] (10 µM) | 0.0582 | 106% (inactive)
59 | CCN(CC)CCNC(=O)c1cc(S(C)(=O)=O)ccc1OC [tiapride] (10 µM) | 0.0888 | 98% (inactive)
60 | CCc1cn([C@H]2C[C@H](O)[C@@H](CO)O2)c(=O)[nH]c1=O [edoxudine] (10 µM) | 0.0361 | 108% (inactive)
61 | CC(=O)c1ccc2c(c1)N(CCCN(C)C)c1ccccc1S2 [acepromazine] (10 µM) | 0.192 | 104% (inactive)
62 | CCCCCCC[N+](CC)(CC)CCCCc1ccc(Cl)cc1 [clofilium] (10 µM) | 0.0344 | 118% (inactive)
63 | COc1cc(NS(=O)(=O)c2ccc(N)cc2)ncn1 [sulfamonomethoxine] (10 µM) | 0.102 | 89.5% (inactive)
